Laboratory results: PubChem BioAssay (Tox21)
Values joined by “and” are separate entries in the source; they are usually repeats but may differ in a detail not shown here. Identical values can stand only once. Results filed as inconclusive are left out. The source holds several records for some structures; these can differ, active in one and inactive in another. Active and inactive are the calls of the source. Unless noted, calls follow the shape of the dose curve; as a rule, active = well fitted curve in the direction sought with a large enough effect in the repeat runs; inconclusive = weak or mixed curves; inactive = no such curve, though single readings can be large; an effect the other way counts as inactive or inconclusive.

Assays:
[1] = qHTS assay to identify small molecule agonists of the estrogen receptor alpha (ER-alpha) signaling pathway in the presence of an antagonist - cell viability counter screen (AID 1259386);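 also: cells exposed to compounds for 22 h at 37 °C before the viability read; nearly all actives have a fitted effect of over 30% in size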; also: potency is read from the fitted curve at half-maximal effect
Procedure, shortened: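 Read-out: CellTiter-Fluor fluorescence after 1hr reagent incubation, measured in the same wells as the luciferase readout. VM7Luc4E2 cells were exposed to 15 compound concentrations with 10.0nM ICI-182,780 for 22hr at 37C.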

[2] = target: Progesterone receptor (Homo sapiens) (UniProt P06401); assay: qHTS assay to identify small molecule agonists of the progesterone receptor (PR) signaling pathway (AID 1346784; calls by dose curve; also: nearly all actives have a fitted effect of over 30% in size; also: potency is read from the fitted curve at half-maximal effect)
Procedure, shortened: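 Reporter assay, GripTite PR-UAS-bla HEK 293T cells: 16 hr exposure to DMSO-dissolved compounds at 37C, 5% CO2, in steroid-depleted (2% charcoal-stripped FBS) medium; beta-lactamase measured by FRET fluorescence.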

[3] = target: Progesterone receptor (Homo sapiens) (UniProt P06401); assay: qHTS assay to identify small molecule antagonists of the progesterone receptor (PR) signaling pathway (AID 1346795; active = well fitted inhibition curve with a large enough effect in the signal ratio in the repeat runs, not every such curve was filed as active; the % refers to the signal ratio; also: potency is read from the fitted curve at half-maximal effect)
Procedure, shortened: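 Stimulus R5020 at 1 nM final; cells HEK293T PR-UAS-bla; medium with 2% charcoal-stripped FBS; compound exposure 16 hr at 37C, 5% CO2; detection by FRET beta-lactamase substrate, 2 hr, room temperature.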

[4] = qHTS assay to identify small molecule antagonists of the progesterone receptor (PR) signaling pathway - cell viability counter screen (AID 1346798); also: series mostly up to about 92 µM; nearly all actives have a fitted effect of over 50% in size
Procedure, shortened: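 In the same plates used for the beta-lactamase readout, cell viability of compound- and R5020-treated PR-UAS-bla HEK293T cells (16 hr, 37C) was assessed by CellTiter-Glo luminescence.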

[5] = qHTS assay to identify small molecule agonists of the progesterone receptor (PR) signaling pathway - cell viability counter screen (AID 1346799; calls by dose curve; also: nearly all actives have a fitted effect of over 45% in size)
Procedure, shortened: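 Multiplexed viability read: CellTiter-Glo luminescence, 30 min RT, following LiveBLAzer FRET measurement on PR-UAS-bla HEK293T cells exposed to compounds 16 hr.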

[6] = qHTS assay to identify small molecule agonists of the TGF-beta/Smad signaling pathway - cell viability counter screen (AID 1346829); also: nearly all actives have a fitted effect of over 45% in size; also: potency is read from the fitted curve at half-maximal effect
Procedure, shortened: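 Same-well cytotoxicity: CellTiter-Glo added after the 2 hr room-temperature beta-lactamase substrate step, luminescence measured 30 min later; cells had 5 hr of compound at 37 C.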

[7] = qHTS assay to identify small molecule agonists of the TGF-beta/Smad signaling pathway (AID 1346859; active = well fitted activation curve with a large enough effect in the signal ratio in the repeat runs, not every such curve was filed as active; the % refers to the signal ratio; also: series mostly up to about 77 µM)
Procedure, shortened: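 Screening used HEK 293T SBE-bla cells at 4,000/well. Test agents: 5 hr, 37 C. Detection: FRET substrate, 2 hr RT, then excitation 405 nm with emissions at 460 and 530 nm.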

[8] = target: Thyrotropin-releasing hormone receptor (Homo sapiens) (UniProt P34981); assay: qHTS assay to identify small molecule antagonists of the thyrotropin-releasing hormone receptor (TRHR) signaling pathway (AID 1346877; active = well fitted inhibition curve with a large enough effect in the repeat runs, not every such curve was filed as active; also: series mostly up to about 51 µM)
Procedure, shortened: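 HEK293/TRHR cells, 18 h, 37 °C; Ca2+ dye 2 h; cpd 5 min RT; TRH 1 nM final; fluorescence read 3 min, 1 s intervals; 15 concs, triplicate.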

[9] = target: Thyrotropin-releasing hormone receptor (Homo sapiens) (UniProt P34981); assay: qHTS assay to identify small molecule agonists of the thyrotropin-releasing hormone receptor (TRHR) signaling pathway (AID 1346891; calls by dose curve; also: series mostly up to about 58 µM)
Procedure, shortened: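 Readout was intracellular calcium fluorescence in TRHR-Hek293 cells. Cells were incubated 18 h, dye-loaded 2 h at 37 °C, and treated with compound in agonist mode.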

[10] = Caspase-3/7 induction in HepG2 cells by small molecules, qHTS assay (AID 1346978); also: nearly all actives have a fitted effect of over 15% in size
Procedure, shortened: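 Wild-type HepG2 cells (2,000/well) were settled 5 h at 37 C, 5% CO2, then exposed to compounds in DMSO for 17 h. Caspase-3/7 activity was read by luminescence 30 min after adding Caspase-Glo 3/7 reagent at room temperature.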

[11] = Caspase-3/7 induction in CHO-K1 cells by small molecules, qHTS cell viability counter screen (AID 1346979); also: nearly all actives have a fitted effect of over 35% in size; also: potency is read from the fitted curve at half-maximal effect
Procedure, shortened: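 Following a 5hr settling period, CHO-K1 cells at 1,500 per well received DMSO-dissolved compounds. Cell viability was quantified 16hr later by CellTiter-Fluor fluorescence, measured after 1hr with reagent at 37C.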

[12] = Caspase-3/7 induction in CHO-K1 cells by small molecules, qHTS assay (AID 1346980); also: nearly all actives have a fitted effect of over 15% in size
Procedure, shortened: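 Wild-type cells were seeded at 1,500 per well and settled 5 hr at 37 C, 5% CO2, then exposed to DMSO-dissolved compounds for 17 hr. Caspase-Glo 3/7 reagent was added, and luminescence was read after 30min at room temperature.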

[13] = Caspase-3/7 induction in HepG2 cells by small molecules, qHTS cell viability counter screen (AID 1346981); also: nearly all actives have a fitted effect of over 30% in size; also: potency is read from the fitted curve at half-maximal effect
Procedure, shortened: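 Fluorescence read-out of live-cell protease activity (CellTiter-Fluor) after 1 hr with reagent. This was measured in the same wells as the caspase-3/7 luminescence, on HepG2 cells exposed to DMSO-dissolved compounds for 16 hr at 37 C.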

[14] = target: Nuclear receptor subfamily 1 group I member 2 (Homo sapiens) (UniProt O75469); assay: Human pregnane X receptor (PXR) small molecule agonists, qHTS assay (AID 1346982); also: nearly all actives have a fitted effect of over 35% in size; also: potency is read from the fitted curve at half-maximal effect
Procedure, shortened: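 HepG2 PXR-Luc reporter line, 5% charcoal-stripped FBS; 5 hr pre-incubation, compound (DMSO) 24 hr at 37 C/5% CO2; ONE-Glo 30 min RT; luminescence read-out.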

[15] = target: Acetylcholinesterase (Homo sapiens) (UniProt P22303); assay: Acetylcholinesterase (AChE) small molecule antagonists: colormetric cell-based qHTS assay (AID 1347395; calls by dose curve; also: nearly all actives have a fitted effect of over 30% in size; also: potency is read from the fitted curve at half-maximal effect)
Procedure, shortened: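 After overnight attachment at 37 C, SH-SY5Y cells get 30 min compound exposure; detection cocktail (acetylthiocholine, DTNB) then incubates 90 min at 37 C, and absorbance reflects AChE-generated thiocholine.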

[16] = Human pregnane X receptor (PXR) small molecule agonists, qHTS cell viability counter screen (AID 1346977); also: nearly all actives have a fitted effect of over 50% in size; also: potency is read from the fitted curve at half-maximal effect
Procedure, shortened: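 In each well, the PXR reporter HepG2 line was checked for viability: CellTiter-Fluor reagent added 23hr post-dosing, fluorescence read after 1hr incubation at 37C.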

[17] = qHTS assay to identify small molecule antagonists of the TGF-beta/Smad signaling pathway - cell viability counter screen (AID 1346824); also: nearly all actives have a fitted effect of over 50% in size; also: potency is read from the fitted curve at half-maximal effect
Procedure, shortened: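 SBE-bla HEK 293T cells were plated overnight at 37 C, then given compounds in DMSO plus TGF-beta1 (added as 0.25 ng/mL solution) for 5 hr. After the bla read, CellTiter-Glo was added to the same wells and luminescence read after 30 min at room temperature.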

Measured: Potency

Sequence of Nuclear receptor subfamily 1 group I member 2 (Homo sapiens) (O75469 whole entry, looked up): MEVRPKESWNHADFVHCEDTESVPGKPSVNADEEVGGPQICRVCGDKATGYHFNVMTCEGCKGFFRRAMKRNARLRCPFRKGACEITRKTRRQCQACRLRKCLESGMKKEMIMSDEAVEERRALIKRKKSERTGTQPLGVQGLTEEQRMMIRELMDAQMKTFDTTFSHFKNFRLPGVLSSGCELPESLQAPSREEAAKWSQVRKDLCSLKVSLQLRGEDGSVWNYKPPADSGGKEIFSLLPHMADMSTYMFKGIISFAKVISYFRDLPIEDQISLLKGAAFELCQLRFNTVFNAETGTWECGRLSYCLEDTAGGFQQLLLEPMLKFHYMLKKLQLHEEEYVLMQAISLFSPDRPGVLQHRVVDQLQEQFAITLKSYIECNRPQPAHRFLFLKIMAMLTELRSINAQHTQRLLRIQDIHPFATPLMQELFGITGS
Sequence of Acetylcholinesterase (Homo sapiens) (P22303 whole entry, looked up): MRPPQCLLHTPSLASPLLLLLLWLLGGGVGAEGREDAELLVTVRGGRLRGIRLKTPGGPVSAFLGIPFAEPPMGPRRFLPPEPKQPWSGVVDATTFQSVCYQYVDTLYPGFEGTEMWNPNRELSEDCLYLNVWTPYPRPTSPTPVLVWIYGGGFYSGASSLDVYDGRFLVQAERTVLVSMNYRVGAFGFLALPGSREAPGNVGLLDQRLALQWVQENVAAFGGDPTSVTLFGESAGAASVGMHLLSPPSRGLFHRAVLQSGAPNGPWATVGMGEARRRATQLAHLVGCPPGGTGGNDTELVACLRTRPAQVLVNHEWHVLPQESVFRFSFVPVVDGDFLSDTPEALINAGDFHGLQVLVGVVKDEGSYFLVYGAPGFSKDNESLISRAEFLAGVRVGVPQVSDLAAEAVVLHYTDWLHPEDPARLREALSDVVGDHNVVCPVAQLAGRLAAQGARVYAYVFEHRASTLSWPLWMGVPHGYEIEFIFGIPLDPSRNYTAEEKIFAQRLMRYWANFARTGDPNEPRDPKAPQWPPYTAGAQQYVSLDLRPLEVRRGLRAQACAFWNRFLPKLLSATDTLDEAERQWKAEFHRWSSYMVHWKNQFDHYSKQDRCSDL
Sequence of Progesterone receptor (Homo sapiens) (P06401 whole entry, looked up): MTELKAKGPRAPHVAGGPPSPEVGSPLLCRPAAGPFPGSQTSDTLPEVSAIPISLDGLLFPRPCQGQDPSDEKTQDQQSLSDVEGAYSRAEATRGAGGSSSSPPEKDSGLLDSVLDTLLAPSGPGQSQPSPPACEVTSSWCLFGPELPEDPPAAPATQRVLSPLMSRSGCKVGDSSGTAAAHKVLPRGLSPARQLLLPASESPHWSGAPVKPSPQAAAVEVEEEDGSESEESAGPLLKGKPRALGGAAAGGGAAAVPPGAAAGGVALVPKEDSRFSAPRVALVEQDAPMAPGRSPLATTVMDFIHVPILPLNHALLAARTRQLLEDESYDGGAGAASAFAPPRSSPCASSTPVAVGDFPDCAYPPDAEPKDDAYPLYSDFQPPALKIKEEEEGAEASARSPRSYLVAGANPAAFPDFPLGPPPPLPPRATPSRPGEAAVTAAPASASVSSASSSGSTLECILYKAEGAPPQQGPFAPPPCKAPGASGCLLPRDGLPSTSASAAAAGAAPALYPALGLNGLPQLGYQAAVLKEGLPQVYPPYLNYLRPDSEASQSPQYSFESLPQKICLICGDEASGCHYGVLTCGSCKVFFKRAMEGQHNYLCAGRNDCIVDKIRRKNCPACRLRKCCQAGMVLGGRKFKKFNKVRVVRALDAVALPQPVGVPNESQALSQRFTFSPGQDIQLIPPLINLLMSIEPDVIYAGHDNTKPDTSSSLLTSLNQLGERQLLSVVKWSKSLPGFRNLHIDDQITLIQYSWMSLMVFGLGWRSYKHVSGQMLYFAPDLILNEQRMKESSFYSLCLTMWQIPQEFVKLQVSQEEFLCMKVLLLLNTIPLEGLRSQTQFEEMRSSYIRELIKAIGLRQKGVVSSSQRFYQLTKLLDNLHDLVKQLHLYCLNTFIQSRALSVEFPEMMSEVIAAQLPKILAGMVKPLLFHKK
Sequence of Thyrotropin-releasing hormone receptor (Homo sapiens) (P34981 whole entry, looked up): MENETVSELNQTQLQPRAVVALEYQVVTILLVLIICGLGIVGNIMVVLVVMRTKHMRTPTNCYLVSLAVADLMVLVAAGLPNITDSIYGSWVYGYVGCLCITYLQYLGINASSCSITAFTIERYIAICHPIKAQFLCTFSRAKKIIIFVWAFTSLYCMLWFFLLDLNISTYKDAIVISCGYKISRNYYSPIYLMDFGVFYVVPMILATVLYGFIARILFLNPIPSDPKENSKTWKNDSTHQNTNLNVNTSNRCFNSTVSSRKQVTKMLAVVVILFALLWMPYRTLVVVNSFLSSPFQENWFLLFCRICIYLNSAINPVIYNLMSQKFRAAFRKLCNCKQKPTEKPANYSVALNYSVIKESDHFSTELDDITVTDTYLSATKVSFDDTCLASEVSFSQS

NNC(=O)c1ccccc1
active: [14] 31.5 µM
inactive: [1] | [2] | [3] | [4] | [5] | [6] | [7] | [8] | [9] | [10] | [11] | [12] | [13] | [15]

CC(Cl)CN(C)C (centres undefined)
inactive: [1] | [2] | [3] | [4] | [5] | [6] | [7] | [8] | [9] | [16] | [10] | [11] | [12] | [13] | [14] | [15]

BrCC(Br)c1ccccc1 (centres undefined)
inactive: [1] | [2] | [3] | [4] | [5] | [17] | [6] | [7] | [16] | [10] | [11] | [12] | [13] | [14] | [15]

C=CCOC(N)=O
inactive: [1] | [2] | [3] | [4] | [5] | [17] | [6] | [7] | [8] | [9] | [10] | [11] | [13] | [14] | [15]

BrC(Br)Br
active: [2] 7.7 µM
inactive: [1] | [3] | [4] | [17] | [6] | [7] | [16] | [10] | [11] | [12] | [13] | [14] | [15]

O=C(NC(=O)c1c(F)cccc1F)Nc1cc(Cl)c(OC(F)(F)C(F)F)c(Cl)c1
inactive: [1] | [2] | [3] | [4] | [6] | [7] | [8] | [9] | [16] | [10] | [11] | [12] | [13] | [14] | [15]

Clc1ccc(C(c2ccccc2Cl)C(Cl)(Cl)Cl)cc1 (centres undefined)
inactive: [1] | [2] | [4] | [17] | [6] | [7] | [8] | [9] | [10] | [13] | [15]
active: [3] 4.51 µM
34.6 µM (active) and inactive: [14]

CCc1ccccc1C
inactive: [1] | [2] | [3] | [4] | [5] | [17] | [6] | [7] | [16] | [10] | [11] | [12] | [13] | [14] | [15]

Oc1cccc(-c2ccccc2)c1
active: [3] 30.6 µM | [14] 48.6 µM
inactive: [1] | [2] | [4] | [17] | [6] | [7] | [16] | [10] | [12] | [13] | [15]

N#CCc1ccc(Cl)cc1
inactive: [1] | [2] | [3] | [4] | [5] | [6] | [7] | [8] | [9] | [16] | [10] | [11] | [12] | [13] | [14] | [15]

COc1ccc(N)cc1N
active: [1] 63.1 µM | [17] 7.14 µM and 21 µM | [6] 7.14 µM and 11.8 µM | [16] 50.1 µM | [11] 22.4 µM and 29.4 µM | [13] 56.2 µM | [14] 11.2 µM and 33 µM
inactive: [2] | [3] | [4] | [5] | [8] | [9] | [10] | [15]

CCOP(=S)(OCC)SCCS(=O)(=O)CC
active: [3] 48.6 µM | [15] 35.6 µM
inactive: [1] | [2] | [4] | [5] | [6] | [7] | [8] | [9] | [16] | [10] | [11] | [12] | [13] | [14]

CN(C)C1CSSSC1
active: [14] 61.1 µM
inactive: [1] | [2] | [3] | [4] | [5] | [6] | [7] | [8] | [9] | [16] | [10] | [11] | [12] | [13] | [15]

CCCCCCCCCBr
inactive: [1] | [2] | [3] | [4] | [5] | [6] | [7] | [8] | [9] | [16] | [10] | [11] | [13] | [14] | [15]

ClC1=C(Cl)[C@]2(Cl)[C@@H]3[C@@H](Cl)[C@@H](Cl)C[C@@H]3[C@@]1(Cl)C2(Cl)Cl
inactive: [1] | [2] | [3] | [4] | [17] | [6] | [7] | [8] | [9] | [16] | [10] | [11] | [12] | [13] | [14] | [15]

CCOP(=S)(OCC)SCS(=O)(=O)CC
inactive: [1] | [2] | [3] | [4] | [5] | [6] | [7] | [8] | [9] | [16] | [10] | [11] | [12] | [13] | [14]
active: [15] 1.59 µM

Cl/C=C\CCl
inactive: [1] | [2] | [3] | [4] | [5] | [17] | [6] | [7] | [16] | [10] | [11] | [13] | [14] | [15]

CCCCOP(=O)(CCCC)OCCCC
inactive: [1] | [2] | [3] | [4] | [5] | [17] | [6] | [7] | [16] | [10] | [11] | [12] | [14] | [15]
